The source made the active and inactive calls. How the source made its calls: active means hit-call score of the fitted dose curve at least 0.9, where 1 is the maximum; inactive means score below 0.9.
Columns and labels:
Conditions in all cases: mRNA level, 48 h; actives raise or lower the signal
CYP4A11 (gene 1579) = experiment: LTEA_HepaRG_CYP4A11: Life Technologies and Expression Analysis (LTEA) Assay for CYP4A11 using HepaRG (AID 2283486)
Summary of the method: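 Differentiated HepaRG cells, 48 h after plating, exposed in duplicate for 48 h to 8 half-log concentrations up to 100 uM in 0.5% DMSO in serum-free induction medium. CYP4A11 mRNA measured by TaqMan qRT-PCR, normalized to ACTB, GAPDH and POLR2A.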

[1] = read-out: Cytochrome P450 3A4 (Homo sapiens) (UniProt P08684); experiment: LTEA_HepaRG_CYP3A4: Life Technologies and Expression Analysis (LTEA) Assay for CYP3A4 using HepaRG (AID 2283487)
Summary of the method: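 Differentiated HepaRG cells, plated 48 h, then dosed 48 h in serum-free induction medium with 0.5% DMSO, 8 half-log concentrations up to 100 uM, duplicate. CYP3A4 mRNA by qRT-PCR, normalized to ACTB/GAPDH/POLR2A; bidirectional fit versus DMSO.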

[2] = read-out: DNA damage-inducible transcript 3 (DDIT3), DDIT3 (gene 1649); experiment: LTEA_HepaRG_DDIT3: Life Technologies and Expression Analysis (LTEA) Assay for DNA damage-inducible transcript 3 (DDIT3) using HepaRG (AID 2283488)
Summary of the method: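 Eight-point concentration-response (100 uM highest, half-log dilutions) in HepaRG, 48 h, duplicate wells. Endpoint: qRT-PCR mRNA, normalized (ACTB, GAPDH, POLR2A), bidirectional fitting with DMSO as baseline.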

[3] = read-out: Pro-epidermal growth factor (Homo sapiens) (UniProt P01133); experiment: LTEA_HepaRG_EGF: Life Technologies and Expression Analysis (LTEA) Assay for Epidermal growth factor (EGF) using HepaRG (AID 2283489)
Summary of the method: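 HepaRG cells (~100,000/well, 48 h pre-culture) exposed in duplicate for 48 h in serum-free induction medium to 8 half-log concentrations up to 100 uM in 0.5% DMSO. EGF mRNA by qRT-PCR, normalized to ACTB/GAPDH/POLR2A; bidirectional fit versus DMSO.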

[4] = read-out: Early growth response protein 1 (EGR1) transcription factor, EGR1 (gene 1958); experiment: LTEA_HepaRG_EGR1: Life Technologies and Expression Analysis (LTEA) Assay for Early growth response protein 1 (EGR1) transcription factor using HepaRG (AID 2283490)
Summary of the method: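 EGR1 expression change in human HepaRG after 48 h chemical exposure, assessed by housekeeping-normalized qRT-PCR; concentration-response up to 100 uM, fitted in both directions against DMSO controls.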

[5] = read-out: Ezrin (EZR), EZR (gene 7430); experiment: LTEA_HepaRG_EZR: Life Technologies and Expression Analysis (LTEA) Assay for Ezrin (EZR) using HepaRG (AID 2283491)
Summary of the method: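 EZR transcript levels came from Fluidigm qRT-PCR and were normalized to three housekeeping genes after 48 h chemical exposure of HepaRG cells. Dosing used an 8-point half-log series with a 100 uM top concentration in 0.5% DMSO, tested in duplicate; both directions were fitted versus vehicle.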

[6] = read-out: Cytochrome P450 3A7 (Homo sapiens) (UniProt P24462); experiment: LTEA_HepaRG_CYP3A7: Life Technologies and Expression Analysis (LTEA) Assay for CYP3A7 using HepaRG (AID 2283492)
Summary of the method: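 Differentiated HepaRG cells in serum-free induction medium exposed 48 h in duplicate to 8-point half-log series from 100 uM top in 0.5% DMSO. CYP3A7 mRNA by qRT-PCR, normalized to ACTB/GAPDH/POLR2A, bidirectional fit versus DMSO.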

CYP3A5 (gene 1577) = experiment: LTEA_HepaRG_CYP3A5: Life Technologies and Expression Analysis (LTEA) Assay for CYP3A5 using HepaRG (AID 2283493)
Summary of the method: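 Readout was CYP3A5 mRNA by qRT-PCR. HepaRG cultures were exposed for 48 h in serum-free induction medium to chemicals at up to 100 uM, and responses were fitted in both directions relative to DMSO vehicle.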

[7] = read-out: Fatty Acid-Binding Protein 1 (FABP1), FABP1 (gene 2168); experiment: LTEA_HepaRG_FABP1: Life Technologies and Expression Analysis (LTEA) Assay for Fatty Acid-Binding Protein 1 (FABP1) using HepaRG (AID 2283494)
Summary of the method: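 Values reflect bidirectional concentration-response fitting of FABP1 mRNA change against 0.5% DMSO controls. Human HepaRG cultures received eight half-log doses (top 100 uM) for 48 h; expression quantified by TaqMan qRT-PCR with housekeeping-gene normalization.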

[8] = read-out: Cytochrome P450 4A22 (Homo sapiens) (UniProt Q5TCH4); experiment: LTEA_HepaRG_CYP4A22: Life Technologies and Expression Analysis (LTEA) Assay for Cytochrome P450 4A22 (CYP4A22) using HepaRG (AID 2283495)
Summary of the method: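 Differentiated HepaRG cells in serum-free induction medium exposed 48 h in duplicate to eight half-log concentrations up to 100 uM in 0.5% DMSO. CYP4A22 mRNA quantified by TaqMan qRT-PCR, normalized to ACTB, GAPDH and POLR2A; bidirectional fit versus DMSO.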

[9] = read-out: Cytochrome P450 7A1 (Homo sapiens) (UniProt P22680); experiment: LTEA_HepaRG_CYP7A1: Life Technologies and Expression Analysis (LTEA) Assay for Cytochrome P450 7A1 (CYP7A1) using HepaRG (AID 2283496)
Summary of the method: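 Using 0.5% DMSO as vehicle and baseline, chemicals were tested in duplicate over an 8-point range from 100 uM on HepaRG cells for 48 h; qRT-PCR signals were normalised to ACTB, GAPDH and POLR2A.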

[10] = read-out: Glutathione S-Transferase (GSTA2), GSTA2 (gene 2939); experiment: LTEA_HepaRG_GSTA2: Life Technologies and Expression Analysis (LTEA) Assay for Glutathione S-Transferase (GSTA2) using HepaRG (AID 2283497)
Summary of the method: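 Oxidative-stress marker GSTA2 is quantified by TaqMan qRT-PCR in HepaRG cultures treated 48 h across an eight-point range to 100 uM. Expression is normalized to endogenous controls and compared with 0.5% DMSO vehicle.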

[11] = read-out: Glutamate-cysteine ligase catalytic (GCLC), GCLC (gene 2729); experiment: LTEA_HepaRG_GCLC: Life Technologies and Expression Analysis (LTEA) Assay for Glutamate-cysteine ligase catalytic (GCLC) using HepaRG (AID 2283498)
Summary of the method: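 Oxidative-stress marker GCLC is measured as mRNA change in human HepaRG liver cells after 48 h chemical treatment in 0.5% DMSO, eight concentrations from 100 uM. Activity is fitted bidirectionally against vehicle.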

[12] = read-out: growth arrest and DNA damage 45 (GADD45G), GADD45G (gene 10912); experiment: LTEA_HepaRG_GADD45G: Life Technologies and Expression Analysis (LTEA) Assay for growth arrest and DNA damage 45 (GADD45G) using HepaRG (AID 2283499)
Summary of the method: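 Differentiated human HepaRG cells, 48 h post-plating, exposed 48 h in serum-free induction medium to 8 half-log concentrations (top 100 uM, 0.5% DMSO) in duplicate. GADD45G mRNA measured by Fluidigm TaqMan qRT-PCR, normalized to ACTB, GAPDH, POLR2A; bidirectional fit versus DMSO.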

[13] = read-out: Glutamate-cysteine ligase regulatory (GCLM), GCLM (gene 2730); experiment: LTEA_HepaRG_GCLM: Life Technologies and Expression Analysis (LTEA) Assay for Glutamate-cysteine ligase regulatory (GCLM) using HepaRG (AID 2283500)
Summary of the method: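 In this multiplexed HepaRG gene-expression assay, GCLM mRNA change after 48 h treatment (8 concentrations, max 100 uM) was scored against DMSO by bidirectional curve fitting.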

[14] = read-out: Glutathione S-transferase M3 (GSTM3), GSTM3 (gene 2947); experiment: LTEA_HepaRG_GSTM3: Life Technologies and Expression Analysis (LTEA) Assay for Glutathione S-transferase M3 (GSTM3) using HepaRG (AID 2283501)
Summary of the method: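 Differentiated human HepaRG cells were exposed in duplicate for 48 h in serum-free induction medium, 8 points from 100 uM top in half-log steps, 0.5% DMSO. GSTM3 mRNA was measured by TaqMan qRT-PCR, normalized to ACTB, GAPDH and POLR2A; bidirectional fit versus DMSO.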

[15] = read-out: Heat shock 70 kDa protein 1 (HSPA1A), gene 3303; experiment: LTEA_HepaRG_HSPA1A: Life Technologies and Expression Analysis (LTEA) Assay for Heat shock 70 kDa protein 1 (HSPA1A) using HepaRG (AID 2283502)
Summary of the method: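 An oxidative-stress marker readout: HepaRG cells treated 48 h in duplicate with an eight-point series (highest 100 uM) had HSPA1A mRNA quantified by TaqMan qRT-PCR. Activity was fitted in both directions using 0.5% DMSO as baseline.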

[16] = read-out: Hypoxia-inducible factor 1-alpha (Homo sapiens) (UniProt Q16665); experiment: LTEA_HepaRG_HIF1A: Life Technologies and Expression Analysis (LTEA) Assay for Hypoxia-inducible factor 1 (HIF1A) Trancription factor using HepaRG (AID 2283503);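 further: HIF1A transcript by TaqMan qRT-PCR normalized to ACTB GAPDH and POLR2A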
Summary of the method: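 Gain- or loss-of-signal HIF1A mRNA changes are fitted against a DMSO baseline. HepaRG cultures receive eight concentrations, highest 100 uM, for 48 h in serum-free induction medium with 0.5% DMSO.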

[17] = read-out: 3-Hydroxy-3-Methylglutaryl-CoA Synthase 2 (HMGCS2), HMGCS2 (gene 3158); experiment: LTEA_HepaRG_HMGCS2: Life Technologies and Expression Analysis (LTEA) Assay for 3-Hydroxy-3-Methylglutaryl-CoA Synthase 2 (HMGCS2) using HepaRG (AID 2283504)
Summary of the method: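 Human HepaRG cells in serum-free induction medium were exposed in duplicate for 48 h to 8-point half-log series from 100 uM top in 0.5% DMSO. HMGCS2 mRNA measured by TaqMan qRT-PCR, normalised to ACTB, GAPDH, POLR2A; bidirectional fit versus DMSO.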

HGF (gene 3082) = experiment: LTEA_HepaRG_HGF: Life Technologies and Expression Analysis (LTEA) Assay for Hepatocyte Growth Facto (HGF) using HepaRG (AID 2283505)
Summary of the method: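 Differentiated HepaRG cells in serum-free induction medium exposed 48 h in duplicate, 8 half-log concentrations from 100 uM in 0.5% DMSO. HGF mRNA by qRT-PCR, normalised to ACTB, GAPDH, POLR2A; bidirectional fitting.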

Measured: AC50

Chain of Cytochrome P450 3A4 (Homo sapiens) (P08684 whole entry, looked up): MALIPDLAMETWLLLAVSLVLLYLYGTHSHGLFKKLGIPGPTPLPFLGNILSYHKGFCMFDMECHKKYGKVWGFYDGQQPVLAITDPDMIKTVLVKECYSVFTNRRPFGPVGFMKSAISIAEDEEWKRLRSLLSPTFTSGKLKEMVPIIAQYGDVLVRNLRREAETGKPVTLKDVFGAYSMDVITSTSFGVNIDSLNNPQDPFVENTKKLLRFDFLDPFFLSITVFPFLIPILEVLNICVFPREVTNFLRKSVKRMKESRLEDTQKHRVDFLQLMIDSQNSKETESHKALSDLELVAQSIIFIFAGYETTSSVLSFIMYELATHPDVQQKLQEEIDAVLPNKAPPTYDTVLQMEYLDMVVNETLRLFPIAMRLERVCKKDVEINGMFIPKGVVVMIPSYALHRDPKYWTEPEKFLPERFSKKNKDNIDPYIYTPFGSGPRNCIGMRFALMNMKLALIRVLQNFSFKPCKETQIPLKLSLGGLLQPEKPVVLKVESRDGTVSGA
Chain of Cytochrome P450 3A7 (Homo sapiens) (P24462 whole entry, looked up): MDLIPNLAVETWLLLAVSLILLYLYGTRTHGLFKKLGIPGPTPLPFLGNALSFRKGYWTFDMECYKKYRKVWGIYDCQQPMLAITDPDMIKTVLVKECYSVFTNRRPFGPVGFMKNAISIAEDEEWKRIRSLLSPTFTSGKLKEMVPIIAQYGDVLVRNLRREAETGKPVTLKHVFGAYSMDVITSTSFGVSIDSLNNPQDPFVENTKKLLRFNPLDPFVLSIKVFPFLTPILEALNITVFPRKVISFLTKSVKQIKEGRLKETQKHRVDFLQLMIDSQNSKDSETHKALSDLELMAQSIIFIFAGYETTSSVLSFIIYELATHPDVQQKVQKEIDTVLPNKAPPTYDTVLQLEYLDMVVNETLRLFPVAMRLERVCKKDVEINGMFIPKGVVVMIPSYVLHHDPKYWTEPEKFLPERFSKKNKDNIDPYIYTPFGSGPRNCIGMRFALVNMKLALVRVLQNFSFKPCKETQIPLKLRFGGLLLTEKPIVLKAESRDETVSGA
Chain of Hypoxia-inducible factor 1-alpha (Homo sapiens) (Q16665 whole entry, looked up): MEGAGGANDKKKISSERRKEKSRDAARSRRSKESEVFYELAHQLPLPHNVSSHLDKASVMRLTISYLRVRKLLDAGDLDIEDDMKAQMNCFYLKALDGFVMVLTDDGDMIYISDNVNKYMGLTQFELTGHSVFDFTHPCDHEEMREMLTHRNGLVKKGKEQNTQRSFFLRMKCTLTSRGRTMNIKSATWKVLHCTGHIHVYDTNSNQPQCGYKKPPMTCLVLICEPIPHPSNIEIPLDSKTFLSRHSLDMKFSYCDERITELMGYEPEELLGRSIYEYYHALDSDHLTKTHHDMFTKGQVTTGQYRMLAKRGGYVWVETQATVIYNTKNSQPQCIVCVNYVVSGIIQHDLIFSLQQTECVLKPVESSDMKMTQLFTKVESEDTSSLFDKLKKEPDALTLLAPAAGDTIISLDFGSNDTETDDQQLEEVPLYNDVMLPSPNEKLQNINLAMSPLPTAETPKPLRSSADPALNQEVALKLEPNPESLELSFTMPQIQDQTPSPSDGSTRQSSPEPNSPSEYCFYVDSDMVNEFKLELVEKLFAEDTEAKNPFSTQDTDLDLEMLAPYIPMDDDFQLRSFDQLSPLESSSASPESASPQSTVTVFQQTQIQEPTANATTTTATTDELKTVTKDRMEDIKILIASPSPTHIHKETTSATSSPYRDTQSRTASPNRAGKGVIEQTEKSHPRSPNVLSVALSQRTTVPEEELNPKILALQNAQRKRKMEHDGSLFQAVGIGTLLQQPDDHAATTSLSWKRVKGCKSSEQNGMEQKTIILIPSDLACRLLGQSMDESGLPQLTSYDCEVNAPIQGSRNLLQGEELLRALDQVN

CCCOC(=O)NCCCN(C)C
not listed: HGF (gene 3082)
inactive: all other assays above

S=C([S-])NCCNC(=S)[S-].[Mn+2]
active: CYP4A11 (gene 1579) 3.33 µM | [1] 3.36 µM | [2] 6.1 µM | [3] 5.3 µM | [4] 6.62 µM | [6] 3.49 µM | CYP3A5 (gene 1577) 3.47 µM | [7] 3.58 µM | [8] 3.6 µM | [9] 4.73 µM | [10] 2.38 µM | [12] 4.33 µM | [13] 8.92 µM | [14] 1.88 µM | [16] 3.12 µM | [17] 5.04 µM
inactive: [5] | [11] | [15]

O=C(c1ccc(O)cc1O)c1ccc(O)cc1O
not listed: HGF (gene 3082)
inactive: all other assays above

COc1c(Cl)ccc(Cl)c1C(=O)O
not listed: [3] | [8] | [9] | HGF (gene 3082)
inactive: all other assays above

c1ccc2[nH]c(-c3cscn3)nc2c1
active: [11] 50 µM
not listed: [1] | [6] | HGF (gene 3082)
inactive: all other assays above

CCCOC(=O)c1ccc(C(=O)OCCC)nc1
inactive: all assays above

C[C@]12C[C@H](O)[C@H]3[C@@H](CCC4=CC(=O)CC[C@@]43C)[C@@H]1CC[C@@H]2C(=O)CO
active: [6] 50 µM
not listed: [1] | [2] | HGF (gene 3082)
inactive: all other assays above

C=CCOC(Cn1ccnc1)c1ccc(Cl)cc1Cl (configuration not stated)
inactive: [4] | [5] | [13] | [14] | [15]
active: CYP4A11 (gene 1579) 28.1 µM | [3] 85 µM | CYP3A5 (gene 1577) 79.6 µM | [7] 28.6 µM | [8] 18.6 µM | [9] 35.3 µM | [11] 88.7 µM | [12] 91.6 µM | [16] 79.6 µM | [17] 32.4 µM

CCOC(=O)c1ccc(O)cc1
not listed: [1] | HGF (gene 3082)
inactive: all other assays above

N[C@@H](Cc1cc(I)c(Oc2ccc(O)c(I)c2)c(I)c1)C(=O)O
inactive: [3] | [4] | [5] | [12] | [13] | [15]
active: CYP4A11 (gene 1579) 7.94 µM | [2] 49.7 µM | [7] 40 µM | [8] 0.00445 µM | [9] 40 µM | [10] 58.3 µM | [11] 40 µM | [14] 0.613 µM | [16] 0.00253 µM | [17] 0.00253 µM

O=C(Nc1ccc([N+](=O)[O-])cc1Cl)c1cc(Cl)ccc1O
inactive: [5] | [12] | [13] | [15]
active: CYP4A11 (gene 1579) 3.41 µM | [2] 3.35 µM | [3] 12.1 µM | [4] 1.76 µM | CYP3A5 (gene 1577) 7.24 µM | [7] 2.25 µM | [8] 14.2 µM | [9] 13.6 µM | [10] 2.84 µM | [11] 4.26 µM | [14] 25 µM | [17] 2.59 µM

CCCCCOC(=O)COc1cc(N2C(=O)C3=C(CCCC3)C2=O)c(F)cc1Cl
active: [1] 28 µM
inactive: all other assays above

Source: PubChem BioAssay (EPA / NIEHS)
